Vif-A3F inh – qHTS for Inhibitors of Vif-A3F Interactions: qHTS; HeLa A3F-eYFP + Vif (tagged APOBEC3F with the HIV-1 protein that degrades it), YFP fluorescence increase; Potency, µM (series often up to 46.1 µM), for the others: top-dose activity, negative = active; 390,000 compounds, 0.2% hits; further: potency means the concentration at half of the fitted maximal effect; % of control where 0% means no effect; nearly all actives have a fitted effect of over 65% in size
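HeLa cells stably expressing A3F-eYFP plus Vif, plated and incubated overnight at 37 deg C, then exposed to compounds overnight at 37 deg C. Blocked degradation read as raised yellow fluorescence (Ex 488/Em 500-530).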
Vif-A3G inh – qHTS for Inhibitors of Vif-A3G Interactions: qHTS. HeLa A3G-eYFP + Vif (tagged APOBEC3G with the HIV-1 protein that degrades it), YFP fluorescence, overnight. Potency, µM (titrated, usually from 46.1 µM), for the others: top-dose activity, negative = active, hits mostly inhibitors. 410,000 compounds, 0.076% hits; further: potency means the concentration at half of the fitted maximal effect; on the % scale 0 is the no-effect control and ±100 the full control effect; nearly all actives have a fitted effect of over 60% in size
Target sequence (Q9HC16 whole entry, looked up): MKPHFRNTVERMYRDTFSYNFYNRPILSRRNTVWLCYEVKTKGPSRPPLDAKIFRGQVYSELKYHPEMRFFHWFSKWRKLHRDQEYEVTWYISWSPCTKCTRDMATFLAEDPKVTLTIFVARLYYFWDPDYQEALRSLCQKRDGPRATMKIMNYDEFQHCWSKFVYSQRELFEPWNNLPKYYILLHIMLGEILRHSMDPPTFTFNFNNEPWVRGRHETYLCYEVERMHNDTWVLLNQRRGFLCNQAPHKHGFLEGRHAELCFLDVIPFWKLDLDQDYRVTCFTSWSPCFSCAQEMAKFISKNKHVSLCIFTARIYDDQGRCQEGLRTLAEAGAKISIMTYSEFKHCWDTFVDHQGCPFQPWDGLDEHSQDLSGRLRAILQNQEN
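Read-out is eYFP fluorescence (Ex 488/Em 500-530) from Vif-expressing HeLa A3G-eYFP cells; more signal means A3G escaped Vif-mediated degradation. Cells plated overnight, compound pinned in, incubated overnight at 37 deg C.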
SW480 rereplic – A quantitative high throughput screen for small molecules that induce DNA re-replication in SW480 colon adenocarcinoma cells | SW480 DNA re-replication, Hoechst DNA content imaging, 48 h | Potency, µM (titrated, usually from 46.1 µM), without a hit: at the top dose re-replication activation, actives largely listed as activators | 340,000 compounds, 1.8% hits; further: potency means the concentration at half of the fitted maximal effect; % of control where 0% means no effect; nearly all actives have a fitted effect of over 55% in size
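250 cells/well; 23 nL cpd via pin tool; 48 hr, 37 C, 5% CO2; Hoechst 40 min; imager read of total nuclear intensity, ex 405/em 500-530 nm.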
IL1B secr inh – qHTS for Inhibitors of Inflammasome Signaling: IL-1-beta AlphaLISA Primary Screen; THP-1 LPS/ATP IL-1B secretion, AlphaLISA, 16 h; hits give low values; activity change, % at 57.5 µM; 360,000 compounds, 4.7% hits; in the data active means activity change below about -50%; inconclusive means mostly about -30% to -49%; further: on the % scale 0 is the no-effect control and ±100 the full control effect
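Secreted IL-1B measured by AlphaLISA bead assay after 16 h compound exposure of THP-1 cells; compounds (final up to 57.5 uM) added 1 h before LPS (250 ng/mL) and ATP (1.25 mM) stimulation; lower signal means less secretion.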
MCF10A rerep – A quantitative high throughput screen for small molecules that induce DNA re-replication in MCF 10a normal breast cells | MCF 10A DNA re-replication, Hoechst nuclear intensity, 48 h | Potency, µM (top dose mostly 46.1 µM), inactives show at the top dose activity, positive = re-replication, most hits filed as activators | 350,000 compounds, 2.9% hits | AID 624296, 2012; further: potency means the concentration at half of the fitted maximal effect; % of control where 0% means no effect; nearly all actives have a fitted effect of over 50% in size
Giardia kill – Small Molecules that selectively kill Giardia lamblia: qHTS; Giardia lamblia trophozoite viability; AID 540267, 2011; activity change, % at 7.66 µM, hits read low; 340,000 compounds, 0.15% hits; in the data active means activity change below about -80%; inconclusive means between about -30% and that limit;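 further: parasites exposed to compound for two days anaerobically before the ATP read; on the % scale 0 is the no-effect control and ±100 the full control effect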
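Each well holds 100 Giardia trophozoites and compound. After two days (48 hrs) at 37 deg C in anaerobic conditions, ATP is quantified by luminescence.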
Starred values were filed as active, the others as inactive; ? = inconclusive; . = no result shown. The list is not random: actives were taken first. Their share in the collection is about 6.9%. Unless noted, the call rests on the fitted dose curve; in most records, active means well fitted curve in the direction sought with a large enough effect; inconclusive means small, poorly fitted or top-dose-only effect, or another doubt; inactive means no such curve, though single readings can be large; an effect the other way counts as inactive or inconclusive.

SMILES	Vif-A3F inh	Vif-A3G inh	SW480 rereplic	IL1B secr inh	MCF10A rerep	Giardia kill
Cc1ccc(NC(=S)N(CCCN2CCCC2)Cc2cccn2Cc2ccc(Cl)cc2)cc1C	7.7%	0.1%	-1.1%	-4.4	?	25.4
COc1ccc(-c2noc(CCC(=O)Nc3cccc(C(=O)NC4CC4)c3)n2)cc1OC	-11.6%	-9.9%	.	-52.6*	.	.
CCN(c1ccc(N=Cc2c(O)n(Cc3ccc(OC)cc3)c(=O)c3ccccc23)cc1)C(C)C	-868.8%	?	?	7.2	7.31µM*	-9.0
COCCNC(=O)CN1C(=O)CCn2nc(-c3cn(C)c4ccccc34)cc21	4.7%	1.4%	.	.	.	.
O=C(C[n+]1cc(Br)cc2ccccc21)c1ccc(O)c(O)c1	.	2.2%	.	.	.	.
Cc1cc(C)cc(OCC(=O)Nc2nc3c(s2)CC(C(C)(C)C)CC3)c1 (centres undefined)	-6.0%	-1.0%	.	.	.	.
Cc1ccc(C)c(NC(=O)C2CCCN(c3nc4ccccc4s3)C2)c1 (centres undefined)	-9.3%	2.7%	.	.	.	.
O=C(c1ccc(C(F)(F)F)cc1)N1CCC(=O)N([C@H](COCc2ccc(Cl)cc2)Cc2ccccc2)CC1	.	.	.	-69.6*	.	.
CCc1ccc2c(c1)c(=O)c(C(=O)c1ccccc1)cn2CC(=O)Nc1ccc(C)c(Cl)c1	-4.1%	-6.2%	.	.	.	.
CC1c2cc3c(cc2CCN1C(=O)c1ccc(Cl)cc1)OCCCO3 (centres undefined)	-8.5%	-9.2%	?	-59.3*	?	5.0
CCOC(=O)c1cc(C(=O)NN)c(C)nc1C	2.8%	3.4%	?	25.0	6.7%	-13.3
CCN(CC)c1ncnc2c1ncn2Cc1c(Cl)cccc1Cl	.	-0.1%	?	-8.2	?	-3.4
COc1ccc(CC(=O)Nc2nc(-c3cc(OC)ccc3OC)cs2)cc1	9.9%	1.6%	1.2%	-88.4*	?	4.5
O=S(=O)(N(Cc1ccccc1)[C@H](CO)Cc1ccccc1)N(Cc1ccccc1)[C@H](CO)Cc1ccccc1	2.8%	4.4%	-0.6%	2.6	23.1µM*	1.7
O=C(Nc1ccc(C(=O)N2CCCc3ccccc32)cc1)c1cccs1	-8.1%	1.6%	-1.9%	-80.2*	19.8%	-14.9
CCOCCCn1c(=NC(C)=O)c(C#N)cc2c(=O)n3cccc(C)c3nc21	-23.2%	0.3%	13µM*	.	?	24.2
O=C(NC1CCCCC1)N1CCc2ccccc2C1	-4.2%	-7.1%	-0.7%	-78.7*	-1.9%	21.7
FC(F)(F)c1nnc2c(Sc3ccccc3)nc3ccc(Cl)cc3n12	1.4%	1.9%	?	-69.5*	11.6µM*	4.8
COc1ccc(C(=O)Nc2nnc(S(=O)(=O)N(C)c3ccc(C)cc3)s2)cc1	-5.1%	3.8%	.	.	.	.
O=C(O)c1ccc(-c2ccc(/C=N/Nc3ccc([N+](=O)[O-])cc3)o2)cc1	?	10µM*	18.4µM*	5.2	18.4µM*	5.7
O=C(NCCNCCO)C1(C(F)(F)F)CC(CCc2ccccc2)CCCO1 (centres undefined)	.	3.6%	.	.	.	-6.7
CCNC(=S)N1CCN(c2ccccn2)CC1	-1.9%	1.0%	0.1%	-12.8	-3.7%	-9.8
Cc1ccc(CN(C)C(=O)c2c(C)nn(-c3ccccc3)c2C)cc1	1.0%	-3.9%	-9.5%	-13.5	?	4.9

Source: PubChem BioAssay (National Center for Advancing Translational Sciences (NCATS))
